Source: PubChem
Lassa entry inh: inhibitors of Lassa virus binding or cell entry | Lassa virus pseudotype entry inhibition, cell reporter | Potency, µM (series often up to 37.9 µM), for inactives: top-dose activity change, negative = inhibition, hits mostly inhibitors | AID 540256 | 300,000 tested, 1.2% active; calls by dose curve; tested in HEK293 cells; further: nearly all actives have a fitted effect of over 50% in size
Vaccinia mCherry: vaccinia inhibition (mCherry reporter); Vaccinia virus mCherry reporter infection, fluorescence; Potency, µM (highest dose often 36.5 µM), for the others: at the top dose activity change, negative = inhibition, most hits filed as inhibitors; 310,000 tested, 0.63% active; calls by dose curve; tested in A549 cells; further: nearly all actives have a fitted effect of over 35% in size
FMDV inh: blocks foot and mouth disease virus. Potency, µM (series often up to 57.9 µM), for the others: at the top dose activity change, negative = inhibition, most hits filed as inhibitors. 410,000 tested, 1.2% active. FMDV antiviral cell-based qHTS; calls by dose curve; tested in HEK293T cells; further: read-out not given here; nearly all actives have a fitted effect of over 45% in size
MARV entry inh: Marburg virus entry inhibition; Marburg virus pseudotyped entry inhibition, cell reporter; AID 540276; 300,000 tested, 1.8% active; Potency, µM (top dose mostly 37.8 µM), inactives show top-dose activity change, negative = inhibition, hits mostly inhibitors; calls by dose curve; tested in HEK293 cells
Vaccinia Venus: vaccinia inhibition (Venus reporter) | Potency, µM (titrated, usually from 36.5 µM), for inactives: top-dose activity change, negative = inhibition, most hits filed as inhibitors | 330,000 tested, 0.46% active | AID 720580 | Vaccinia virus Venus reporter expression, fluorescence; calls by dose curve; tested in A549 cells; further: nearly all actives have a fitted effect of over 30% in size
Active calls of the source: *; i = inactive; ? = inconclusive; / = no result given; ! = not active in a repeat; [ ] = remark or other dose. Only some compounds are listed: those with a hit (about 3.2% of all), similar ones and a draw of the others. On the % scale 0 is the no-effect control and ±100 the full control effect; potency means the concentration at half of the fitted maximal effect.

SMILES | Lassa entry inh | Vaccinia mCherry | FMDV inh | MARV entry inh | Vaccinia Venus
CCC(C)n1c(SCC(=O)Nc2cc(C)on2)nc2ccccc2c1=O (stereo not given) | -12% | i | -23% | 4µM* | ?
O=C1Nc2ccc(I)cc2/C1=C/c1cc(Br)c(O)c(Br)c1 | 0% | i | -19% | ? | -12%
COc1cc2nc(C3CCC3)nc(N3CCN(c4ccccn4)CC3)c2cc1OC | ? | -11% | 18µM* | ? | -8%
Cc1ccc(S(=O)(=O)N2CCN(c3nc(-n4ccnc4)nc4ccccc34)CC2)cc1 | / | i | / | / | -17%
O=C(C[n+]1cccc2cc(Cl)ccc21)c1ccc2ccccc2c1 | / | ? | / | / | 350%
Cc1ccc2c(Cl)cc(Cl)c(O)c2n1 | ? | ? | 10µM*! | 11µM* | ?
O=C1N2CCCCC1(Sc1ccccc1)CCC2 (stereo not given) | / | -8% | -10% | / | 4%
CC(C)C(=O)Nc1ccc(NC(=O)c2cccnc2)cn1 | 9% | / | 10% | -2% | -13%
Cc1ccc2[nH]c(=O)c(C(c3nnnn3Cc3ccccc3)N3CCc4ccccc43)cc2c1 (stereo not given) | ? | / | -10% | 10µM* | /
COC(=O)[C@@]12Cc3ccccc3[C@H]1C[C@H](C)[C@@H](C)N2C(=O)C(F)(F)F | / | / | / | 3%[14.2 µM] | /
C[n+]1ccnc2cc(Cl)ccc21 | / | 11µM* | / | / | 2.2µM*
Cc1nn(-c2ccccc2)c(C)c1/C=N/n1c(-c2ccc(C(C)(C)C)cc2)n[nH]c1=S | 0.11µM* | / | -8% | -26% | -22%
COc1ccc(N2C(=O)/C(=C/c3cc(C)n(-c4ccc(C)cn4)c3C)C(=O)NC2=S)c(OC)c1 | / | / | 32µM* | / | /
O=C(O)c1ccc(N2C(=O)/C(=C/c3ccc(-c4ccc([N+](=O)[O-])cc4)o3)C=C2c2ccccc2)cc1 | -5%[46.1 µM] | -7% | 16µM* | -15%[46.1 µM] | 177%
O=C(C1CCN(c2ncnc3c2nc2n3CCCCC2)CC1)N1CCN(c2ccccc2F)CC1 | -7%[46.1 µM] | i | ? | / | -18%
O=C(COC(=O)c1ccccc1SCC(=O)N1CCCC1)NCc1ccc(F)cc1 | / | -30% | 0% | / | -9%
COc1cccc(S(=O)(=O)N2CCN(c3nc(-c4cccs4)nc4ccccc34)CC2)c1 | / | -5% | / | / | -11%
Cn1cc(CN2CCC(C(=O)NC(c3ccc(-c4ccccc4)cc3)c3cnccn3)CC2)c2ccccc21 (stereo not given) | / | ? | 0% | / | 11µM*
CC1=NOC(=O)/C1=C\c1ccc(-c2ccccc2Br)o1 | / | / | 25µM* | / | /
CN(C)CCCN(C(=O)CCS(=O)(=O)c1ccccc1)c1nc2cc3c(cc2s1)OCO3 | ? | ? | 28µM* | ? | 10µM*
Cc1ccc(Cn2ncc3c(N4CCN(c5ccccc5C)CC4)ncnc32)cc1 | ? | / | 18µM* | ? | ?
CO/N=C/C(=N\Nc1ccc(OC)cc1)C(=O)c1ccc(OC)cc1 | 11µM* | / | -22% | ? | -14%
COC(=O)C1=CN(Cc2cccs2)C=C(C(=O)OC)C1c1ccc(OC)cc1OC | ? | -9% | -11% | ? | -2%
COc1ccc(Nc2cc(Nc3cc(OC)c(OC)c(OC)c3)ncn2)cc1 | -11% | -26% | ? | 16µM* | -10%
CN1C2CCC1/C(=C\c1ccccc1F)C(=O)/C2=C/c1ccccc1F | -26% | 11µM* | -16% | 2% | ?
SMILES | Lassa entry inh | Vaccinia mCherry | FMDV inh | MARV entry inh | Vaccinia Venus
CC(Oc1ccccc1)C(=O)Nc1nc(-c2ccncc2)cs1 (stereo not given) | / | / | -1% | / | /
CNC(=S)N1N=C(c2ccc(C)cc2)CC1c1ccc(Br)cc1 (stereo not given) | ? | / | 15% | ? | /
O=C(NC1CCCc2c1cnn2-c1ccccc1F)c1ccccn1 (stereo not given) | / | / | -21% | / | /
COc1ccc(C(=O)/C=C/C(=O)N(CC(=O)NC2CCCCC2)Cc2cccs2)c(O)c1 | / | / | 6.3µM* | / | /
CCOC(=O)c1cc(NC(=O)c2ccccc2)c(=O)n2c1oc1ccccc12 | / | 10µM* | -11% | / | 7.9µM*
CCN(c1ccccc1)S(=O)(=O)c1ccc(N2CCN(c3ccc(O)cc3)CC2)nc1 | 7.9µM* | -22% | ? | ? | -28%
O=C(Cc1ccc(OCc2ccccc2)cc1)NO | / | 31% | / | / | -6%
C=C(C)COc1ccc(-c2nc(N)ncc2-c2ccc(OC)cc2)c(O)c1 | / | / | / | -3% | /
CCOc1ccc(/C=C2/SC(=S)N(CCC(=O)Nc3ccc(C(=O)O)cc3)C2=O)cc1 | / | / | 64% | / | /
